Most compounds without a hit are left out; they make up all but 19% or so of the library.
DT40 TDP1 CPT – DT40-hTDP1 cell growth loss with CPT. chicken DT40 Tdp1-/-;hTDP1 cells + 20 nM CPT, ATP luminescence, 48 h. Potency, µM (titrated, usually from 46.2 µM), without a hit: top-dose activity change, negative = growth inhibition, usual class: inhibitors. 420,000 tested, 12% active; also: potency is read from the fitted curve at half-maximal effect; nearly all actives have a fitted effect of over 55% in size
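Chicken DT40 Tdp1-/- cells stably complemented with human TDP1 were seeded at 400 cells/well in medium containing 20 nM camptothecin, exposed to pin-transferred compounds, and grown at 37 °C for at least 48 hr. Viability was read as ATP luminescence.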
DT40 TDP1 no CPT – qHTS for Inhibitors of human tyrosyl-DNA phosphodiesterase 1 (TDP1): qHTS in cells in absence of CPT. 420,000 tested, 15% active. DT40 Tdp1-/- hTDP1 cells, no CPT, ATP luminescence, 48 h. Potency, µM (highest dose often 46.2 µM), for the others: at the top dose activity change, negative = growth inhibition, hits mostly inhibitors; also: potency is read from the fitted curve at half-maximal effect; nearly all actives have a fitted effect of over 55% in size
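Growth of hTDP1-complemented DT40 Tdp1-knockout cells is measured by ATP luminescence after at least 48 hr compound exposure at 37 °C, with DMSO substituting for the 20 nM CPT used in the parallel screen.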
HT1080 IDH1KD tx – kills HT-1080 cells with IDH1 knockdown; HT-1080 IDH1 knockdown viability, ATP luminescence, 48 h; Potency, µM (top dose mostly 46.1 µM), inactives show at the top dose activity, negative = toxicity, actives largely listed as cytotoxic; 360,000 tested, 2% active; AID 686971;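 also: potency is read from the fitted curve at half-maximal effect; 0% = DMSO wells and -100% = cell-free medium wells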
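Viability of IDH1-knockdown HT-1080 fibrosarcoma cells was assessed by CellTiter-Glo after 48 h at 37 °C with titrated compound; concentration-effect curves were classified by fit quality and response size.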
HT1080NT lethal – kills 2HG-producing HT-1080-NT fibrosarcoma cells. HT-1080-NT fibrosarcoma viability, CellTiter-Glo ATP luminescence, 48 h. Potency, µM (doses to about 46.1 µM), inactives show at the highest dose activity, negative = less viability, hits mostly cytotoxic. 360,000 tested, 1.6% active. AID 686970;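 also: NT is the 2HG producing partner of a matched IDH1 knockdown line; potency is read from the fitted curve at half-maximal effect; 0% = DMSO-treated cells and -100% = media-only wells without cells; nearly all actives have a fitted effect of over 55% in size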
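A 48-hour cytotoxicity screen used HT-1080-NT cells plated 2 hours before compound delivery. ATP-based CellTiter-Glo luminescence measured viability, normalized to DMSO and no-cell controls.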
IL-1B inflam inh – inflammasome signaling inhibition, IL-1 beta readout; THP-1 LPS/ATP IL-1B secretion, AlphaLISA, 16 h; stronger effect = lower value; activity change, % at 57.5 µM; 360,000 tested, 4.7% active; in the data active = activity change below about -50%; inconclusive = mostly about -30% to -49%
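Secreted IL-1B measured by AlphaLISA bead assay after 16 h compound exposure of THP-1 cells; compounds (final up to 57.5 uM) added 1 h before LPS (250 ng/mL) and ATP (1.25 mM) stimulation; lower signal means less secretion.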
ELG1 DNA repair – ELG1-dependent DNA repair inhibition. HEK293T ELG1-luciferase reporter, luminescence, 16 h; DNA damage induced by 5-fluorouridine. Potency, µM (highest dose often 46.1 µM), inactives show at the highest dose activity change, negative = inhibition, actives largely listed as inhibitors. 330,000 tested, 2.3% active. AID 504467; also: potency is read from the fitted curve at half-maximal effect; nearly all actives have a fitted effect of over 55% in size
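DMSO vehicle served as the neutral condition. Each well held 2,000 cells given 5-fluorouridine plus compound; after 16 hr at 37 °C/5% CO2, ONE-Glo was added and luciferase measured 30 min later.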
Numbers without * were called inactive; ? = inconclusive; / = not tested or not shown; [ ] = dose if it differs, or a comment. Unless noted, calls follow the shape of the dose curve; as a rule, active = well fitted curve in the direction sought with a large enough effect; inconclusive = small, poorly fitted or top-dose-only effect, or another doubt; inactive = no such curve, though single readings can be large; an effect the other way counts as inactive or inconclusive. Unless noted, % is scaled to controls: 0 for no effect and ±100 for the full control effect.

SMILES	DT40 TDP1 CPT	DT40 TDP1 no CPT	HT1080 IDH1KD tx	HT1080NT lethal	IL-1B inflam inh	ELG1 DNA repair
COC(=O)C1=C(c2ccc(OC(F)(F)F)cc2)C[C@@H]2CC[C@H]1N2C(=O)NCCO	-13.2%	-25.8%	10.3%	19.4%	5.7	25.3%
C/C=C1/CN2[C@@H]3C4CO[C@@H]3c3c([nH]c5cc(OC)ccc35)[C@@H]2CC14 (some centres undefined)	-5.0%	-0.8%	2.9%	5.9%	3.0	/
CN(C(=O)Oc1ccc([N+](=O)[O-])cc1)c1ccccc1	4.5%	-6.4%	2.6%	0.4%	-56.1*	?
Cn1cc(C=O)c2nccnc21	-4.8%	-3.6%	1.9%	-0.9%	22.7	/
Cn1c(CN2CCCCC2)nc2cc(NC(=O)c3cccc(Br)c3)ccc21	?	?	?	?	-78.4*	?
O=C1NC(=O)N(Cc2ccc(F)cc2)C(=O)/C1=C\C=C\c1ccco1	7.31µM*	7.31µM*	?	20.6µM*	-95.6*	?
CCOC(=O)[C@]12Cc3cc(Cl)ccc3[C@H]1N(C(C)C)C(=O)c1ccccc12	2.59µM*	3.26µM*	3.26µM*	4.61µM*	/	/
CCOc1ccccc1CN1C2CCC1CC(c1ccc(C)cc1)C2 (centres undefined)	23.1µM*	18.4µM*	-26.2%	-26.8%	-12.2	-16.5%
O=C(c1ccc2c(c1)N(Cc1ccc(F)cc1)C(=O)c1ccccc1S2)N1CCC2(CC1)OCCO2	16.4µM*	16.4µM*	/	/	/	/
COc1ccccc1NC(=O)N(Cc1ccc2c(c1)OCO2)C1CCN(Cc2ccccc2)CC1	4.61µM*	5.17µM*	/	/	/	/
CCCc1[nH]nc2c1C(c1ccc(OC)c(Cn3nnc4ccccc43)c1)C(C#N)=C(N)O2 (centres undefined)	25.9µM*	?	3.8%	1.4%	1.5	/
O=C(COc1ccccc1Cl)N1CCN(CCc2ccncc2)CC1	-9.7%	-19.2%	/	/	/	/
NCCCCCC(=O)OC1N=C(c2ccccc2Cl)c2cc(Br)ccc2NC1=O (centres undefined)	?	?	-8.3%	-13.5%	-18.6	1.7%
COc1ccc(OC(=O)Nc2ccccc2)cc1	-15.7%	-16.7%	-0.9%	?	-11.5	?
COc1cc(O)c2c(c1)/C=C/C[C@H](O)[C@H](O)C(=O)CCC[C@H](C)OC2=O	?	?	3.5%	6.7%	-81.3*	/
C=CCOc1c(Cl)cc(CNc2ccc3[nH]c(=O)[nH]c3c2)cc1OC	13µM*	?	?	?	0.0	?
CC(=O)c1c(O)cc2c3c1OC(C)(C)C1CCC(C)(CC31)O2 (centres undefined)	20.6µM*	13µM*	-3.8%	-0.5%	2.0	/
CCc1ccc2c(CN3CC=C(c4ccccc4)CC3)cc(=O)oc2c1	?	16.4µM*	0.1%	4.4%	10.0	17.0%
O=C1NC(=O)N(CCC2=CCCCC2)C(=O)/C1=C/c1cccs1	?	-29.0%	-7.2%	-6.4%	?	-9.0%
COP(=O)(OC)C1(O)C(=O)Nc2ccc(Br)cc21 (centres undefined)	16.4µM*	?	13.9%	12.1%	0.0	3.7%
CCOc1cc2c(cc1OCC)-n1cccc1C(c1cccc([N+](=O)[O-])c1)NC2 (centres undefined)	23.1µM*	18.4µM*	0.0%	-9.5%	-15.6	-5.9%
CC1(C)C(=O)CCC2C1=CCC1C2CCC2(C)C(O)CCC12 (centres undefined)	-2.5%	-6.9%	-1.2%	1.9%	23.0	/
CC(C)(C)c1ccc(C(=O)NNC(=O)Cc2cccc3ccccc23)cc1	?	?	?	-21.7%	-12.2	8.9%
CCC(C)n1c(O)c(/C=N/N2CCOCC2)c(=O)[nH]c1=S (centres undefined)	23.1µM*	-90.7%	-1.3%	-21.4%	3.5	-0.3%
NS(=O)(=O)c1ccc(CCNc2ccn3nc(-c4cccc(C(F)(F)F)c4)cc3n2)cc1	?	?	-27.2%	?	-20.5	/
SMILES	DT40 TDP1 CPT	DT40 TDP1 no CPT	HT1080 IDH1KD tx	HT1080NT lethal	IL-1B inflam inh	ELG1 DNA repair
CCOc1c(Cl)cc(CNc2ccc(S(N)(=O)=O)cc2)cc1OC	?	16.4µM*	-10.9%	-0.4%	27.0	?
COC(=O)C(C)NC(=S)N1CC2C[C@@H](C1)Cn1c2cccc1=O (some centres undefined)	-13.4%	10.4%	1.7%	-4.6%	-6.2	-10.4%
Cc1ccc(-c2nc3c(=O)n(C)c(=O)nc-3n(C)n2)cc1	0.631µM*	0.501µM*	/	/	/	/
CCOc1cccc(C2NCc3ccccc3-n3cccc32)c1O (centres undefined)	?	?	?	?	-5.5	-0.9%
CCNC(=O)O/N=C(\C)c1sc(-c2ccccc2)nc1C	?	?	-5.5%	-5.5%	-23.5	?
O=P(Oc1ccccc1)(Oc1ccccc1)N1CCOCC1	5.0%	-27.7%	14.5%	14.2%	-6.5	/
Cc1[nH]n(-c2ccccc2)c(=O)c1C(c1ccc([N+](=O)[O-])cc1)c1c(C)[nH]n(-c2ccccc2)c1=O	16.4µM*	?	5.2%	-0.2%	-12.8	-10.1%
O=P(Nc1cccnc1)(Oc1ccccc1)Oc1ccccc1	21.4%	-11.3%	-0.4%	-5.1%	-7.3	1.3%
CCOC(=O)CNC(=O)N1Cc2ccccc2-n2nncc2C1	10.3%	-2.1%	-6.7%	8.6%	28.0	/
O=C(Oc1ccccc1)N1CCC2(CC1)CN(Cc1ccncc1)C2	-19.4%	?	/	/	/	/
O=C1CC(c2ccc(C(F)(F)F)cc2)c2c(c3ccccc3oc2=O)O1 (centres undefined)	19.3%	-1.6%	/	/	/	/
COC(=O)C1=C(c2ccccc2)C[C@@H]2CC[C@H]1N2C(=O)NCc1ccccc1	0.1%	-25.1%	0.0%	0.0%	12.8	/
CCN(CC)CC(O)c1ccc(C2CCCC2)cc1 (centres undefined)	?	?	-13.5%	-11.6%	-6.1	-2.5%
COC(=O)C1=C(c2ccc(OCc3ccccc3)cc2)C[C@@H]2CC[C@H]1N2C(=O)NCc1ccc(F)cc1	14.6µM*	23.1µM*	?	-22.5%	?	/
COC(=O)c1c(N)[nH]c(C(=O)c2ccccc2)c1-c1ccc(Cl)cc1	?	?	5.2%	0.5%	3.4	/
COC(=O)C1=C(c2ccc(OC(F)(F)F)cc2)C[C@@H]2CC[C@H]1N2C(=O)NC1CC1	20.6µM*	14.6µM*	4.4%	12.7%	21.8	0.8%
